Laboratory results as given in PubChem BioAssay (NCI).
About 83,000 compounds went through this panel and 20% of them were active in at least one assay; those are over-represented in the sample as a whole.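 48-hour exposure, single concentration, 96-well plates; percent growth endpoint where 0 means no net growth. Active: below 10.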 Values without a mark were called inactive. Calls of active or inactive are those of the source.

Key:
Experiment in all cases: NCI-60 one-dose screen, 48 h (100 = growth as untreated, 0 = no growth, -100 = all killed)
Conditions in all cases: 10 µM unless noted
[1] = test system: HCT-15 colon
[2] = test system: HT29 colon
[3] = test system: SNB-75 CNS
[4] = test system: SNB-19 CNS
[5] = test system: U251 CNS
[6] = test system: PC-3 prostate
[7] = test system: SK-MEL-5 melanoma
[8] = test system: UACC-62 melanoma
[9] = test system: LOX IMVI melanoma
[10] = test system: SK-MEL-28 melanoma

Q: How did the growth [1] turn out when `CCOC(=O)C(CCCCC(NC(C)=O)(C(=O)OCC)C(=O)OCC)(NC(C)=O)C(=O)OCC` was run?
A: 106%

Q: And the growth [2]?
A: 100%

Q: And the growth [3]?
A: 95.3%

Q: What about the growth [4] of the same compound?
A: 110%

Q: What about the growth [5] of the same compound?
A: 104%

Q: And the growth [6]?
A: 101%

Q: And the growth [7]?
A: 104%

Q: And the growth [8]?
A: 99.5%

Q: And the growth [9]?
A: 98.3%

Q: And the growth [10]?
A: 97%

Q: Which results are given for `ClC1(Cl)C2CCCCCCC21` (stereo not given)?
A: growth [1]: 107%; growth [2]: 97.5%; growth [3]: 97.2%; growth [4]: 99.6%; growth [5]: 109%; growth [6]: 98.7%; growth [7]: 110%; growth [8]: 103%; growth [9]: 108%; growth [10]: 107%

Q: `CC(C)(C)c1ccc(C(=O)Nc2sc3cc(O)ccc3c2C(N)=O)cc1` was tested. Which growth [1] did it give?
A: 43.9%

Q: And the growth [2]?
A: 23.8%

Q: And the growth [3]?
A: 95.9%

Q: What about the growth [4] of the same compound?
A: 94.1%

Q: What about the growth [5] of the same compound?
A: 77.5%

Q: And the growth [6]?
A: 79.2%

Q: And the growth [7]?
A: 96.6%

Q: And the growth [8]?
A: 104%

Q: And the growth [9]?
A: 23.3%

Q: What about the growth [10] of the same compound?
A: 87.5%

Q: How did the growth [1] turn out when `O=C(c1ccccc1)C1OC1C(=O)c1ccccc1` (stereo not given) was run?
A: 13.1%

Q: What about the growth [2] of the same compound?
A: 10% (active)

Q: What about the growth [3] of the same compound?
A: 11.1%

Q: What about the growth [4] of the same compound?
A: 92.9%

Q: What about the growth [5] of the same compound?
A: 28.1%

Q: And the growth [6]?
A: 51%

Q: What about the growth [7] of the same compound?
A: 37.7%

Q: What about the growth [8] of the same compound?
A: 46.8%

Q: What about the growth [9] of the same compound?
A: 2.54% (active)

Q: What about the growth [10] of the same compound?
A: 49.2%

Q: Which growth [1] does the source give for `CCCCCCCCCCCCCCCC1=NCCN1` here?
A: 0.909% (active)

Q: And the growth [2]?
A: 4.17% (active)

Q: What about the growth [3] of the same compound?
A: 82.7%

Q: What about the growth [4] of the same compound?
A: 24.8%

Q: What about the growth [5] of the same compound?
A: 16.1%

Q: And the growth [6]?
A: 47.6%

Q: And the growth [7]?
A: 80.6%

Q: And the growth [8]?
A: 76.1%

Q: What about the growth [9] of the same compound?
A: 1.64% (active)

Q: What about the growth [10] of the same compound?
A: 80.7%

Q: For `O=C1C(Cl)=C(Nc2cccc3ccccc23)C(=O)c2ccccc21`, which growth [1] is on record?
A: 70%

Q: And the growth [2]?
A: 90.3%

Q: And the growth [3]?
A: 81.6%

Q: What about the growth [4] of the same compound?
A: 92.6%

Q: And the growth [5]?
A: 75.6%

Q: What about the growth [6] of the same compound?
A: 43%

Q: And the growth [7]?
A: 60.9%

Q: And the growth [8]?
A: 55.1%

Q: What about the growth [9] of the same compound?
A: 32.7%

Q: And the growth [10]?
A: 91.4%

Q: Which results are given for `COc1ccc(-c2cc(-c3ccc(OC)cc3)c3sc(=O)[nH]c3n2)cc1`?
A: growth [1]: 90.2%; growth [2]: 102%; growth [3]: 88.6%; growth [4]: 73.8%; growth [5]: 72.6%; growth [6]: 86.1%; growth [7]: 96.4%; growth [8]: 90.1%; growth [9]: 92.3%; growth [10]: 115%

Q: For `COc1ccc(Cl)cc1Nc1nc(C(F)(F)F)ccc1C(=O)NN`, which growth [1] is on record?
A: 15.8%

Q: What about the growth [2] of the same compound?
A: 31.4%

Q: And the growth [3]?
A: 15%

Q: And the growth [4]?
A: 41.7%

Q: And the growth [5]?
A: 18.4%

Q: And the growth [6]?
A: 17.2%

Q: What about the growth [7] of the same compound?
A: 77.5%

Q: What about the growth [8] of the same compound?
A: 9.62% (active)

Q: And the growth [9]?
A: 5.37% (active)

Q: What about the growth [10] of the same compound?
A: 13.4%

Q: What does the source list for `CCOc1cc(/C=N\NC(=O)C[N+](C)(C)C)ccc1O`?
A: growth [1]: 103%; growth [2]: 105%; growth [3]: 106%; growth [4]: 117%; growth [5]: 105%; growth [6]: 99.6%; growth [7]: 105%; growth [8]: 111%; growth [9]: 103%; growth [10]: 117%

Q: Which results are given for `CC(C)CCSc1nc(-c2ccc(F)cc2)c(C#N)c(N2CCCCC2)n1`?
A: growth [1]: 97.7%; growth [2]: 83.2%; growth [3]: 94.2%; growth [4]: 102%; growth [5]: 93.6%; growth [6]: 89.2%; growth [7]: 95.8%; growth [8]: 70.3%; growth [9]: 93%; growth [10]: 96.3%

Q: `C=C1C(=O)O[C@H]2[C@H]1CC/C(COC(=O)NCc1c[nH]c3ccc(OC)cc13)=C\CC[C@@]1(C)O[C@@H]21` was tested. Which growth [1] did it give?
A: -26.1% (active)

Q: What about the growth [2] of the same compound?
A: -53.2% (active)

Q: And the growth [3]?
A: 63.2%

Q: What about the growth [4] of the same compound?
A: 64.4%

Q: What about the growth [5] of the same compound?
A: 9.85% (active)

Q: And the growth [6]?
A: -2.65% (active)

Q: And the growth [7]?
A: 15.1%

Q: What about the growth [8] of the same compound?
A: -31.6% (active)

Q: And the growth [9]?
A: -59.6% (active)

Q: What about the growth [10] of the same compound?
A: -23.9% (active)
